Rows were chosen to be rich in hits. Some 11% of all compounds tested hit in one or more screens of this group.
HCV inhibitor: HCV inhibition. 3.4% of 340,000 active. Potency, µM (top dose mostly 41.8 µM), actives largely listed as inhibitors. Huh7.5.1 HCVcc-Cre infection, luciferase reporter, 44 h
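1,000 cells/well; 4 h culture; + compound; + HCVcc-Cre (~0.5 moi); 44 h; luciferase substrate, RT 15 min; read 15 sec.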
AmpC inh no detg: blocks E. coli AmpC beta-lactamase in detergent-free assay | P00811 | AmpC nitrocefin hydrolysis, absorbance 480 nm, 0.0001% Triton | Potency, µM (titrated, usually from 57.1 µM), usual class: inhibitors | 0.52% of 330,000 active; further: nearly all actives have a fitted effect of over 20% in size
Target sequence (P00811 whole entry, looked up): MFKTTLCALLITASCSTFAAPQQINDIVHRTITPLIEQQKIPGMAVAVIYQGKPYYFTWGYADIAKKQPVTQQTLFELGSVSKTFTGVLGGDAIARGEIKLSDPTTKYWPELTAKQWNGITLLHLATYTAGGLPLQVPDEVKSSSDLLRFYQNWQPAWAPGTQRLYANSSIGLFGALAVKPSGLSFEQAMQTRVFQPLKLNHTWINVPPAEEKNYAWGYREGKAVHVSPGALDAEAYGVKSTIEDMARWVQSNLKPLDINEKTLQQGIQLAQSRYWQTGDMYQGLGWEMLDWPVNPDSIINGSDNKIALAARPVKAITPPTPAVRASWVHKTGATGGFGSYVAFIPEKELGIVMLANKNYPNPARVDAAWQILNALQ
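20 mM phosphate pH 7.0 + 0.01% (detergent screen) or 0.0001% Triton X-100; 5.3 nM AmpC reagent; cpd preinc 15 min RT; nitrocefin (800 uM stock) to start; A480 q20 s × 4 min; Activity was normalised to no-enzyme and no-compound control wells.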
Pf growth 48h: inhibits P. falciparum growth in the first generation, 48 h | Potency, µM (titrated, usually from 28.7 µM), usual class: inhibitors | 5.9% of 310,000 active | AID 504832 | P. falciparum luciferase growth in erythrocytes, 48 h
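Parasite viability was followed by luminescence of a genomically integrated firefly luciferase. Cultures held 0.1% parasitemia at 2% hematocrit (final), incubated under 5% CO2 at 37 C.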
Pf growth 96h: inhibits malaria parasite growth, 96 h. Potency, µM (series often up to 28.7 µM), most hits filed as inhibitors. 6.9% of 320,000 active. AID 504834. P. falciparum luciferase reporter growth, 96 h
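Delayed-death screen, second-generation endpoint: infected erythrocytes, 2% hematocrit, 0.05% parasitemia final; 96 hours at 37 C, 5% CO2; luciferase detection reagent; luminescence decrease equals reduced growth.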
AmpC inh detg: inhibitors of E. coli AmpC beta-lactamase with detergent; P00811; AmpC hydrolysis of nitrocefin, absorbance 480 nm, 0.01% Triton; Potency, µM (top dose mostly 114 µM), actives largely listed as inhibitors; 0.041% of 370,000 active; further: nearly all actives have a fitted effect of over 25% in size
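20 mM phosphate pH 7.0 + 0.01% (detergent screen) or 0.0001% Triton X-100; 5.3 nM AmpC reagent; cpd preinc 15 min RT; nitrocefin (800 uM stock) to start; A480 q20 s × 4 min; Activity was normalised to no-enzyme and no-compound control wells.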
AMA1 RON2 block: AMA1-RON2 (P. falciparum) interaction inhibition; AID 720542; 0.2% of 360,000 active; Potency, µM (series often up to 58.2 µM), hits mostly inhibitors; AlphaScreen AMA1-biotinylated RON2 peptide binding; further: nearly all actives have a fitted effect of over 45% in size
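AMA1 (3D7) with his tag at 25 nM final met compounds first, then biotinylated RON2 peptide at 25 nM; detection used donor plus acceptor beads, 10 µg/mL apiece, read by AlphaScreen after 30 min at room temperature.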
Of the large screens only hits and unclear results are named; the others gave an inactive call. The call rests on the fitted dose curve; in most records, active means well fitted curve in the direction sought with a large enough effect; inconclusive means small, poorly fitted or top-dose-only effect, or another doubt; inactive means no such curve, though single readings can be large; an effect the other way counts as inactive or inconclusive.

O=C1CC(=O)N(c2ccc(Cl)cc2)C(=O)N1	AmpC inh detg inconclusive
O=C1CS/C(=N/N=C/c2ccccc2)N1c1ccc(O)cc1	Pf growth 96h 1.65µM, AmpC inh detg inconclusive
Cc1c(C(=O)Nc2ccc(Cl)cc2)c2ccccn2c1CCc1ccncc1	Pf growth 48h inconclusive, Pf growth 96h 9.3µM
CC(=O)c1ccc(N2CCN(C(=O)CCCn3c(=S)[nH]c4cc5c(cc4c3=O)OCO5)CC2)cc1	HCV inhibitor inconclusive, Pf growth 48h 12µM
CCCn1cc2c3c(cccc31)C1CC(C)CN(C)C1C2 (stereo not drawn)	Pf growth 48h inconclusive, Pf growth 96h 11.7µM (no result: HCV inhibitor, AMA1 RON2 block)
CC1CCN(CCn2c(=S)[nH]c3ccccc3c2=O)CC1	Pf growth 96h inconclusive
COc1cccc(NC(=O)c2oc3ccccc3c2NC(=O)C23CC4CC(CC(C4)C2)C3)c1	none (no result: HCV inhibitor, AmpC inh no detg, Pf growth 48h, Pf growth 96h, AMA1 RON2 block)
COc1ccc(-c2c(C#N)c(N)nc3c2CCc2ccccc2-3)cc1OC	HCV inhibitor 11µM, Pf growth 48h 2.3µM, Pf growth 96h 7.4µM, AmpC inh detg inconclusive
CC1(c2ccc(Cl)cc2)NC(=O)CS1 (stereo not drawn)	Pf growth 96h 0.26µM
Cc1nc(-c2ccc(C)c(N3CCN(C(=O)Nc4ccccc4C(F)(F)F)CC3)c2)no1	none (no result: HCV inhibitor, AmpC inh no detg, Pf growth 48h, Pf growth 96h, AMA1 RON2 block)
COc1ccc(CNC(=O)c2ccc3c(=O)n(CCCN4CCCC4=O)c(=S)[nH]c3c2)cc1	Pf growth 48h inconclusive, Pf growth 96h 4.1µM
CCN(Cc1nc(-c2cccc(C)c2)no1)S(=O)(=O)c1ccc(C)cc1	none (no result: HCV inhibitor, AmpC inh no detg, Pf growth 48h, Pf growth 96h, AMA1 RON2 block)
CN(C)C(=O)Oc1cccc(OCc2n(C)c3ccccc3[n+]2C)c1	Pf growth 48h inconclusive, Pf growth 96h 2.94µM
O=C(Nc1ccccc1F)c1ccc(Cn2nc(N3CCN(c4ccccc4)CC3)ccc2=O)o1	none (no result: HCV inhibitor, AmpC inh no detg, Pf growth 48h, Pf growth 96h, AMA1 RON2 block)
CC1CCN(C(=O)C2CCCN(c3ncnc4c3nc3n4CCCCC3)C2)CC1 (stereo not drawn)	HCV inhibitor inconclusive, Pf growth 96h 9.28µM
CC1(C)C(=O)N(CCN2CCC(C(=O)c3ccc(F)cc3)CC2)c2ccccc21	HCV inhibitor inconclusive, Pf growth 48h 14.7µM, Pf growth 96h inconclusive, AmpC inh detg inconclusive
COc1cccc(N2CCN(C(=O)C3CCCN(c4ncnc5c4nc4n5CCCCC4)C3)CC2)c1 (stereo not drawn)	HCV inhibitor inconclusive, Pf growth 48h inconclusive, Pf growth 96h 10.4µM, AmpC inh detg inconclusive
O=C(COc1ccccc1)N1CCN(c2ccccc2)CC1	none
CCOc1cc2[nH]c(=S)n(C3CCN(Cc4ccccc4)CC3)c(=O)c2cc1OCC	Pf growth 96h inconclusive, AmpC inh detg inconclusive
O=C(CSc1ccccc1)NCCc1ccccc1	Pf growth 96h inconclusive
O=C(CCCn1c(=S)[nH]c2cc3c(cc2c1=O)OCO3)N1CCN(c2ccccc2)CC1	HCV inhibitor inconclusive, Pf growth 96h 13µM, AmpC inh detg inconclusive
Cn1c(NCCO)nc2c1c(=O)n(Cc1ccc(F)cc1)c(=O)n2C	none (no result: Pf growth 48h)
CC(C(=O)NC1CCCC1)N1CCN(Cc2ccccc2)CC1 (stereo not drawn)	none
COc1ccccc1CNC(=O)c1sc2nc3n(c(=O)c2c1C)CCC3	none (no result: HCV inhibitor, AmpC inh no detg, Pf growth 48h, Pf growth 96h, AMA1 RON2 block)
CN(c1ccc(OCC(=O)N2CCN(c3ccc(F)cc3)CC2)cc1)S(=O)(=O)c1cccs1	HCV inhibitor 3.55µM, Pf growth 48h inconclusive, Pf growth 96h inconclusive
CC(C(=O)NCCc1ccc(F)cc1)N1CCN(Cc2ccccc2)CC1 (stereo not drawn)	Pf growth 48h inconclusive, Pf growth 96h 5.22µM
Cc1ccc(CNC(=O)c2cc(-c3ccccc3C)nn2CC2CC(c3cccnc3)=NO2)cc1 (stereo not drawn)	HCV inhibitor inconclusive (no result: Pf growth 48h, Pf growth 96h, AmpC inh detg)
CCOC(=O)N1CCN(C(=O)C2CCCN(c3ncnc4c3nc3n4CCCCC3)C2)CC1 (stereo not drawn)	Pf growth 96h inconclusive
CC(=O)c1cc(-c2ccccc2)n(CCC(=O)NCCc2ccccc2)c1C	none (no result: HCV inhibitor, AmpC inh no detg, Pf growth 48h, Pf growth 96h, AMA1 RON2 block)
Cc1cc(C(=O)CCl)c(C)n1Cc1ccco1	HCV inhibitor inconclusive
Cc1sc2nc(C(C)C)nc(SCC(=O)N3CCN(C(=O)c4ccco4)CC3)c2c1C	HCV inhibitor 11µM, Pf growth 48h 13µM
O=C(COc1ccc(Cl)cc1Br)N1CCN(c2ccccc2)CC1	Pf growth 96h 3.7µM
COc1cc(C(=O)NCCCN2CCCC2=O)ccc1OCc1ccc(Cl)cc1Cl	HCV inhibitor inconclusive, Pf growth 48h 10µM, Pf growth 96h inconclusive
CCc1cccc(CC)c1NC(=O)Cn1nnc2sc(-c3ccccc3)cc2c1=O	none (no result: HCV inhibitor, AmpC inh no detg, Pf growth 48h, Pf growth 96h, AMA1 RON2 block)
Cc1ccc(Oc2c(C(F)(F)F)oc3c(CN4CCC(C)CC4)c(O)ccc3c2=O)cc1	none (no result: HCV inhibitor, AmpC inh no detg, Pf growth 48h, Pf growth 96h, AMA1 RON2 block)
Cc1ccc2c(c1)c(=O)c(C(=O)c1ccncc1)cn2CC(=O)Nc1ccc(C(C)C)cc1	none (no result: HCV inhibitor, AmpC inh no detg, Pf growth 48h, Pf growth 96h, AMA1 RON2 block)
CC(=O)N[C@@H](Cc1ccc(O)cc1)C(=O)N[C@H](C(=O)N[C@@H](C)C(=O)N[C@H](C#N)CC(=O)O)C(C)C	none (no result: HCV inhibitor, AMA1 RON2 block)
CCN1CCN(C(=O)C2CCCN(c3ncnc4c3nc3n4CCCCC3)C2)CC1 (stereo not drawn)	Pf growth 48h inconclusive, Pf growth 96h 10.4µM
COc1cc(-c2c(C#N)c(N)nc3c2CCCC3)ccc1O	AmpC inh detg inconclusive (no result: Pf growth 96h)

Screening data: PubChem, National Center for Advancing Translational Sciences (NCATS)
